# NLRP3 yeast inh – NALP3 inhibition in yeast; Yeast reconstituted NLRP3/ASC/caspase-1, beta-gal luminescence, 24 h; inhibition, % at 10 µM; 0.39% of 330,000 active; AID 2825;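 active = inhibition of 50% or more; inactive = inhibition below 50%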;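 note: plate controls were induced DMSO wells for no effect and uninduced yeast grown without galactose for full effect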
# NALP1 inh – blocks the NALP1 inflammasome reconstituted in yeast. S. cerevisiae NALP1/ASC/caspase-1 growth, X-gal OD620, 72 h. inhibition, % at 10 µM. 0.61% of 280,000 active; in the data active = inhibition mostly above about 24%, no sharp cut-off; inactive = mostly below about 32%
# Mot1-301 SUMO – SUMOylation pathway inhibition by Mot1-301 growth rescue; S. cerevisiae Mot1-301 growth rescue, ATP luminescence, 38.5C; percent above DMSO median, 100 means doubled; growth rescue, % at 18.8 µM; 1% of 320,000 active; AID 2716;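 active = every valid replicate shows activation above 250% relative to neutral control wells; inactive = the rest, any valid replicate at or below 250%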;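 note: OY570 slx delta 5 strain wells were the positive control but not used for scaling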
# A1 inh – inhibitors of the anti-apoptotic protein A1, read as caspase activation; caspase activation, % (concentration not given with the values); MEF A1-2A-BIM cells, Caspase-Glo 3/7 luminescence, 3 h; percent of clofoctol response, vehicle zero; 0.066% of 330,000 active;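 active = over half of replicate activation scores above 10%, or exactly half above 10 with the replicate mean above 10; inconclusive = replicate mean below 10 yet half the replicates above 10; inactive = over half of replicates below 10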
# CHT PAM – allosterically activates the human high affinity choline transporter | Q9GZV3 | CHT-expressing cells, membrane potential dye, choline EC20; stronger effect = higher value; LV-AA mutant CHT in HEK293 cells | B-score at 10 µM | 0.49% of 310,000 active;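 active = initial fluorescence not abnormally high and integrated response B-score, plate-corrected, over 3 SD above library mean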
# Target sequence (Q9GZV3 whole entry, looked up): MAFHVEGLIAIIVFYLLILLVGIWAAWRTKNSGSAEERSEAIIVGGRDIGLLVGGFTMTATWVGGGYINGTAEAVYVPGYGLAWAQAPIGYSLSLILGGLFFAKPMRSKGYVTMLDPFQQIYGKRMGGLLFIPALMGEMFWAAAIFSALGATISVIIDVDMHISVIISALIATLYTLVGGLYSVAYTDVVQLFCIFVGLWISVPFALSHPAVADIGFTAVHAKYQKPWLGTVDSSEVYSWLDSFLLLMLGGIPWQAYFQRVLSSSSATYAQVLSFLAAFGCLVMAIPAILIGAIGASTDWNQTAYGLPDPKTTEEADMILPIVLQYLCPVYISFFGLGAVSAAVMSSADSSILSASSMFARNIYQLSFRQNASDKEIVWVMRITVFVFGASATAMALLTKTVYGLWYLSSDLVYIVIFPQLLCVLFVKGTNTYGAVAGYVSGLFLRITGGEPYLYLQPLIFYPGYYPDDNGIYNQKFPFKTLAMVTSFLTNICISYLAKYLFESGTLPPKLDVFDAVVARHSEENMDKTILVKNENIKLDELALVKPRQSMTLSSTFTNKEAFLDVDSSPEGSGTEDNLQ
# CHT inh – human CHT choline transport inhibition. Q9GZV3. CHT-expressing cells, membrane potential dye, choline response; stronger effect = lower value. B-score at 10 µM. 0.86% of 310,000 active. AID 488975;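 active = B-score over 3 SD under the library average, and starting fluorescence ratio not unusually high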;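 note: choline stimulus applied at its EC90 after an EC20 pre-addition; B-score computed on integrated fluorescence ratio after choline addition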
# CHT inh conf – human CHT inhibition, confirmatory screen; 70% of 2,400 active; AID 493221; CHT activity remaining % of control (stronger effect = lower value), % at 10 µM; shares compounds with CHT inh; CHT-expressing cells, choline membrane potential dye; LV-to-AA substituted CHT, HEK293 cells;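 active = choline transporter activity left, mean of duplicates at 10 µM, below buffer-only control mean minus 3 SD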;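 note: depolarization triggered by choline at its EC90 following an EC20 pre-addition; 0% = hemicholinium-3 full block and 100% = buffer-only control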
# HEK293 MPD ctr – counter-screen for CHT inhibitors: effect in parental HEK293 cells | 4% of 2,400 active | membrane potential dye, choline response; active = decrease or increase beyond buffer ±3SD | membrane potential ratio readout (active if shifted either direction beyond buffer ±3SD; no single direction) at 10 µM | shares compounds with CHT inh;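 note: parental cells lack the transporter so any hit is non-specific; ratio is peak minus trough fluorescence over baseline after EC90 choline challenge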
# Starred values were filed as active, the others as inactive; i = inactive; u = inconclusive; x = not tested or not shown. Hits are enriched below; roughly 3% of the tested compounds scored in any of these assays.
SMILES,NLRP3 yeast inh,NALP1 inh,Mot1-301 SUMO,A1 inh,CHT PAM,CHT inh,CHT inh conf,HEK293 MPD ctr
Cn1c(=O)n(CC(=O)N2CCN(c3nnc(-c4ccccc4)c4ccccc34)CC2)c2ccccc21,1,-6,-19,1,i,-5.8*,i,i
CN1CCN(CC(=O)Nc2nc(-c3c[nH]c4ccccc34)cs2)CC1,4,8,-4,0,i,-5.4*,64%*,i
C=CCn1cc(C(=O)NCCCN(CC)CC)c(=O)c2cc(S(=O)(=O)N3CCC(C)CC3)ccc21,11,6,-1,1,i,-8.6*,26%*,i
O=C(CCl)N(C1CCCC1)C1CCS(=O)(=O)C1 (configuration not stated),9,9,-4,0,i,-5.1*,i,i
CNc1cc(C)nc(-n2nc(C)cc2C)n1,0,12,-2,0,i,i,x,x
Cc1ccc(OCCC(=O)OCC(=O)c2c(N)n(CC(C)C)c(=O)n(C)c2=O)cc1,14,x,5,-2,x,x,x,x
c1ccc(-c2nc3cnccn3c2Nc2ccc3c(c2)OCCO3)cc1,4,10,-7,-1,i,i,x,x
COc1ccccc1C(CNC(=O)CCNC(=O)c1ccccc1Cl)N1CCCC1 (configuration not stated),16,x,35,0,i,i,x,x
O=C(NC1CCCC1)C(c1cccnc1)N(CCc1ccccc1)C(=O)c1ccco1 (configuration not stated),12,18,5,0,i,-6*,55%*,i
O=C(CSc1cccc(C(F)(F)F)c1)NCc1ccccc1,29,x,1,1,i,-5.8*,i,i
COc1ccc(CCNC(=O)c2cc(-c3ccccc3)c(N3CCOCC3)s2)c(OC)c1OC,8,8,27,0,i,i,x,x
CCCCN(CCCC)CCNC(=O)c1cn(CC)c2ccc(S(=O)(=O)N3CCc4ccccc4C3)cc2c1=O,9,25,-2,0,i,-9.2*,12%*,i
COc1ccc(N(C)C(=O)C2CCCN2S(=O)(=O)c2cccc3nsnc23)cc1 (configuration not stated),8,29,211,1,i,i,x,x
COc1ccc2c(Cl)c(-c3nnc4n3CCCCC4)sc2c1,-1,-7,x,-1,i,-6.2*,i,i
CC1CCN(S(=O)(=O)c2ccc3c(c2)N(CC(=O)NCCN2C(C)CCCC2C)C(=O)CS3)CC1 (configuration not stated),17,26,-6,0,i,-10*,17%*,i
C#CC[N+]1(CC#Cc2ccccc2)CCCC1,15,21,-9,0,i,i,x,x
CC(Oc1ccc(Cl)cc1Cl)C(=O)NC1=NN(c2ccccc2)C(=O)C1 (configuration not stated),9,7,-29,0,i,-6.3*,39%*,i
COC(=O)CNC(c1ccccc1)c1cc(C)ccc1NC(=O)CNC(=O)OCc1ccccc1 (configuration not stated),1,18,-6,-1,i,i,x,x
COc1ccc(S(=O)(=O)NCC(=O)NCCc2ccc(OC)c(OC)c2)cc1,0,x,25,0,i,i,x,x
Oc1c(Br)cc(/C=N/NC(=S)NCc2ccco2)cc1Br,23,28,5,0,i,-5.1*,67%*,i
CCCCCC(=O)c1ccc(O)cc1O,11,2,22,-1,i,-6.1*,55%*,i
CN(Cc1nc(-c2ccncc2)no1)S(=O)(=O)c1ccc(Br)cc1,15,18,x,0,i,-8*,i,i
C[N+](C)(C)CC=O,22,x,256,-1,i,-6*,22%*,i
Cc1ccc(F)cc1NC(=O)COC(=O)C1CCN(c2ccc(C(F)(F)F)cn2)CC1,8,x,2,0,i,i,x,x
O=C1C2C3CC(C(Br)C3Br)C2C(=O)N1c1nccs1 (configuration not stated),-7,x,3,-1,i,i,x,x
SMILES,NLRP3 yeast inh,NALP1 inh,Mot1-301 SUMO,A1 inh,CHT PAM,CHT inh,CHT inh conf,HEK293 MPD ctr
O=c1[nH]cnc2c1c(-c1ccccc1)cn2-c1cccc(Cl)c1,-30,20,-19,0,i,i,x,x
COc1ccc(C(=O)NCc2nc(C)c(C)s2)cc1OC1CCN(C(C)C)CC1,17,8,11,0,i,-13*,3.8%*,i
Cc1ccc(-c2nc3ncccc3o2)cc1NC(=O)c1ccccc1,10,30,7,0,i,-6.7*,i,i
O=[N+]([O-])C(/C=C(\Cl)[N+](=O)[O-])=C1N(Cc2ccc(Cl)nc2)CCN1Cc1ccc(Cl)nc1,25,-6,3,0,i,i,x,x
O=C(CSc1ccccn1)N1CCNC1=O,-3,x,-7,0,x,x,x,x
O=S(=O)(c1ccc(NC(=S)N/N=C/c2ccc(O)c(O)c2)cc1)N1CCOCC1,17,2,-24,0,i,i,x,x
O=C(CSc1ccccc1)N1CCCC(N2CCN(c3ccc(F)cc3)CC2)C1 (configuration not stated),25,27,-2,1,i,i,x,x
CCOC(=O)c1c(NC(=O)CSc2nnc(-c3ccccc3)n2CC)sc(C(C)=O)c1C,8,-2,39,0,i,-5.3*,i,i
O=C(Nc1ccc(OCc2ccccc2)cc1)Nc1ccccc1C(=O)NCCCN1CCOCC1,12,8,-7,-8,i,-5*,44%*,i
Cc1ccc(S(=O)(=O)Oc2cccc(/C=N/Nc3ccc(C(=O)O)cc3)c2)cc1,3,-4,3,-8,i,i,x,x
O=C(NCc1ccco1)c1ccc(COc2ccccc2[N+](=O)[O-])o1,30,4,-10,0,i,i,x,x
CCc1cc(CC)c(/C=N/NC(N)=O)c(CC)c1/C=N/NC(N)=O,15,21,5,0,i,-9.3*,19%*,i
Oc1c(Br)cc(Br)cc1/C=N/c1nc2c(s1)CCCC2,30,x,30,0,i,-12*,57%*,i
CCOC(=O)c1cc(NC(=O)CNCC(c2ccccc2)N(C)C)cc(C(=O)OCC)c1 (configuration not stated),1,12,-17,0,i,-6.8*,33%*,2.2*
C[C@@]12C(=O)Nc3cc(F)c(F)cc3C(=O)N1[C@H]1c3cc(Cl)ccc3OC[C@@H]1[C@@H]2c1ccccc1,9,x,188,0,x,x,x,x
O=C(Nc1ccc(S(=O)(=O)Nc2nccs2)cc1)c1c(F)c(F)c(F)c(F)c1F,14,-20,4,1,i,-5*,35%*,i
CCc1nnc(NC(=O)CCNC(=O)c2ccco2)s1,18,10,2,0,i,i,x,x
